Screens deposited in PubChem by several laboratories.
Compounds with a hit are over-represented: about 2.4% of the library has one in this group of screens.
M18AAP inhibitor: PfM18AAP enzyme inhibition | recombinant PfM18AAP, H-Glu-NHMec fluorogenic cleavage | inhibition, % at 7.35 µM | 290,000 compounds, 1.2% hits | AID 1822;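 active means inhibition above the campaign mean inhibition over all tested compounds plus 3 SD, cut at about 28% in these data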;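 further: 0% = plate median of test compound wells and 100% = 2 mM ZnCl2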
Yeast superoxide: yeast age-related superoxide inhibition as caloric restriction mimetic | AID 2690 | 330,000 compounds, 0.18% hits | superoxide response (% of plate mean), % at 10 µM | S. cerevisiae aged cells, superoxide DHE fluorescence; hits give low values;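 active means superoxide response under a set limit, about three screen SD below normal, cut at about 65% in these data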;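 further: yeast aged for seven days with compound at 30 °C before DHE staining; 100% = average MFI of all compound-treated wells on the plate with controls excluded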
PfGluPho inh: PfG6PD (Plasmodium falciparum) enzyme inhibition; 350,000 compounds, 0.78% hits; inhibition, % at 20 µM; PfGluPho enzyme, NADPH resazurin-diaphorase fluorescence;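 active means inhibition reaching at least a set limit at 20 µM in the primary screen, cut at about 59% in these data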;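 further: 0% = DMSO wells with substrate and 100% = DMSO wells lacking glucose-6-phosphate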
A3G deaminase: blocks human APOBEC3G single-stranded DNA deamination. Q9HC16. inhibition, % at 20 µM. 330,000 compounds, 0.28% hits. recombinant A3G, ssDNA deamination FAM/TAMRA fluorescence. AID 493012;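 active means inhibition of at least 40% at 20 µM, with no more than 30% in the related APOBEC3A deaminase screen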;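 further: plate controls were DMSO wells with A3G for no effect and wells lacking A3G enzyme for full effect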
Target sequence (Q9HC16 whole entry, looked up): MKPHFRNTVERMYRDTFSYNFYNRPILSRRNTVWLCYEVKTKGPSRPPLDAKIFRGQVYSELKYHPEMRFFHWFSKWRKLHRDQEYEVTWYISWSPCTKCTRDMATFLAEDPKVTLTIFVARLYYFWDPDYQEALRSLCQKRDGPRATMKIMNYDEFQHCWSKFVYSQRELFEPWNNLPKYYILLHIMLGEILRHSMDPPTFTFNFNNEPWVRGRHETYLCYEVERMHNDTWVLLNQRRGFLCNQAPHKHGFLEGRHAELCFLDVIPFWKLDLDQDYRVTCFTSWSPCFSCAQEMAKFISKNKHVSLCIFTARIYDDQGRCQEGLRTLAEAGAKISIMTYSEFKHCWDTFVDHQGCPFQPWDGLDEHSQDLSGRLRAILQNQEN
APOBEC3A inh: inhibitors of human APOBEC3A DNA deaminase | 330,000 compounds, 0.41% hits | AID 493011 | P31941 | recombinant A3A, FAM/TAMRA ssDNA deamination fluorescence | inhibition, % at 20 µM;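 active means at least 40% inhibition at 20 µM here, with at most 30% in a related deaminase screen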;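 further: plate controls were A3A with DMSO for no effect and wells lacking A3A enzyme for full effect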
Target sequence (P31941 whole entry, looked up): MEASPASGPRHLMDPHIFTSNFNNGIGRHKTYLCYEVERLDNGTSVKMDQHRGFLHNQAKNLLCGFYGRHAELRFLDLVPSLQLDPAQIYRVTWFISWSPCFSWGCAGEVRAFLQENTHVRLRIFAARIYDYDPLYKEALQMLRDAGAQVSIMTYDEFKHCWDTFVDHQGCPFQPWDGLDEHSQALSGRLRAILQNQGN
APOBEC3A confirm: APOBEC3A (human) deaminase inhibition, confirmed; 1,400 compounds, 63% hits; inhibition, % at 20 µM; shares compounds with APOBEC3A inh; recombinant A3A, ssDNA deaminase UDG fluorescence assay;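 active means inhibition reaching a set limit, 80% of the first screen's cutoff, at 20 µM in any replicate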;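 further: plate controls were DMSO wells with A3A for no effect and wells lacking A3A enzyme for full effect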
UDG A3A counter: inhibits UDG, flagging false APOBEC3A inhibitors; shares compounds with APOBEC3A inh; UDG counterscreen, FAM/TAMRA uracil oligo fluorescence; inhibition, % at 20 µM; 1,000 tested, under 10 active; call rule not given here
* marks the source's active call; other numbers are inactive results; x = no result given.

SMILES	M18AAP inhibitor	Yeast superoxide	PfGluPho inh	A3G deaminase	APOBEC3A inh	APOBEC3A confirm	UDG A3A counter
O=C1c2ccccc2C(Nc2ccc(F)c(Cl)c2)N1Cc1ccco1 (stereo unspecified)	4	91	7	-4	-1	x	x
COc1ccc(OC)c(C2=NS(=O)(=O)N(C)C(C(=O)Nc3ccc(F)cc3F)=C2)c1	3	95	4	-4	-4	x	x
COc1cc(NC(=O)COC(=O)CC(NC(C)=O)c2ccccc2)cc(OC)c1 (stereo unspecified)	0	96	4	-10	-1	x	x
c1ccc(CCNc2nc(-c3ccncc3)cs2)cc1	2	98	-6	-4	4	x	x
O=C(CC1(O)C(=O)Nc2cc(Cl)cc(Cl)c21)c1ccccc1O (stereo unspecified)	4	100	-10	-1	65*	-10	1
Cc1cccc(C)c1NC(=O)CN(C)C(=O)c1cc(S(=O)(=O)N2CCOCC2)ccc1N1CCCC1	x	105	0	13	46*	-1	x
CC(=O)Nc1c(C(=O)Nc2ccc3c(c2)OCO3)oc2ccccc12	-7	111	17	-2	-4	x	x
COc1ccc(N/C=C(\C#N)S(=O)(=O)c2ccc(Cl)cc2)c(OC)c1	3	95	1	-6	-3	x	x
COc1ccc(CC(=O)NNC(=O)c2ccccn2)cc1	8	88	-1	2	46*	-1	x
C=CC1=C(C(=O)O)N2C(=O)[C@@H](NC(=O)/C(=N\O)c3csc(N)n3)[C@H]2SC1 (stereo in doubt)	x	108	-3	18	89*	88*	x
NC(=S)N1CCCc2ccccc21	-3	94	9	-4	-5	x	x
O=C(NNC(=O)c1cccc(-n2cccc2)c1)c1ccc(F)cc1	x	100	3	18	42*	28*	-1
O=C(NC1CCCC1)c1cccc2c1C(=O)c1ccc(Cl)cc1S2(=O)=O	x	116	0	-11	-2	x	x
O=C(CSc1nnc(-c2ccncc2)o1)Nc1nncs1	19	95	-7	-12	-2	x	x
CCOc1ccc(N(CC(=O)Nc2ccc(C)c(C)c2)S(C)(=O)=O)cc1	-10	97	5	3	46*	2	x
CC(C)N=Cc1c(O)[nH]c2ccccc12	2	92	13	-7	-5	x	x
COc1ccc2nc(NC(=O)Cn3cnc4ccccc4c3=O)sc2c1	-6	99	-6	12	43*	3	x
COc1ccc(NS(=O)(=O)c2ccc(S(=O)(=O)N(C)C)cc2)cc1S(N)(=O)=O	1	94	-9	-6	77*	-1	3
O=C(CC12CC3CC(CC(C3)C1)C2)Nc1nncs1	6	108	-3	-5	0	x	x
COc1ccccc1OCC(=O)N1CCN(S(=O)(=O)c2ccc(Cl)cc2)CC1	x	x	-18	5	53*	1	x
O=C(Nc1cc(Cl)ccc1Cl)P(=O)(O)c1ccccc1	x	x	15	x	x	x	x
CCn1c(N2CCN(CC(=O)c3c(C)n(C)c4ccccc34)CC2)nc2c1c(=O)[nH]c(=O)n2C	-1	107	-7	11	49*	20	x
C[C@H]1CN([C@@H](C)CO)C(=O)CCCn2nncc2CO[C@@H]1CN(C)S(=O)(=O)c1ccc(-n2cccn2)cc1	x	x	6	x	x	x	x
CCN(CC)C(=O)CSc1nc2cc3c(cc2c(=O)n1Cc1ccc2c(c1)OCO2)OCO3	-4	96	0	-6	-2	x	x
Cc1cccc(-c2ncc(CN3CCCC(CO)(Cc4ccccc4C)C3)cn2)c1 (stereo unspecified)	2	110	36	-1	-2	x	x
SMILES	M18AAP inhibitor	Yeast superoxide	PfGluPho inh	A3G deaminase	APOBEC3A inh	APOBEC3A confirm	UDG A3A counter
COc1ccc(CNC(=O)CN(Cc2ccco2)C(=O)CCC(=O)Nc2ccccn2)cc1	-21	113	4	-12	3	x	x
O=C(O)CCC(=O)Nc1sc2c(c1C(=O)NCc1ccccc1)CCCC2	3	102	6	-4	-2	x	x
Cc1cccc(CC(=O)N2CCC(N3CCC(C(=O)N4CCOCC4)CC3)CC2)c1	-6	99	3	-5	98*	-6	-3
COCC1CCCN(C(=O)c2ccc3nc(Cc4cccc(Cl)c4)oc3c2)C1 (stereo unspecified)	-6	115	-9	-1	2	x	x
Cc1cc(F)ccc1NC(=O)C1CCCO1 (stereo unspecified)	-3	95	-7	-7	57*	0	5
CC(C)[C@@H](CO)NS(=O)(=O)c1ccc(Br)cc1F	x	95	7	3	3	x	x
N#CC(C#N)=C1C=CC=CN1/C(=C\c1ccco1)C(=O)c1ccccc1	-56	92	33	x	x	x	x
CCN(CC)c1ccc(N=Nc2nn(C)c(C)c2[N+](=O)[O-])cc1	4	78	28	3	5	x	x
Cc1ccc(Cl)cc1NC(=O)CCN1C(=O)C2C3CCC(C3)C2C1=O (stereo unspecified)	0	118	8	-4	-4	x	x
CCNc1nc(NCC)n2c(SCC(=O)Nc3ccccc3[N+](=O)[O-])nnc2n1	2	110	-15	-6	-5	x	x
CC(C)(C)OC(=O)C[C@H]1C/C=C\C[C@H](CC(=O)N(CCO)Cc2ccccc2)C(=O)N[C@@H](Cc2ccccc2)COC1=O	x	81	-7	1	-4	x	x
CC(=O)Nc1cccc(C(=O)N/N=C/c2c[nH]c3ccccc23)c1	1	99	-11	-3	3	x	x
Cn1c(CC(=O)Nc2ccccc2F)nnc1SCC(=O)N1CCOCC1	0	98	15	6	40*	29	x
Cc1ccccc1N=C1NC(=O)/C(=C/c2cccn2-c2cccc(C(=O)O)c2)S1	-4	x	-29	6	50*	43*	-3
COc1ccc(CCn2c(C)cc(C(=O)CSc3nnc(N)s3)c2C)cc1	6	98	26	-7	44*	-6	-2
O=C(CSc1nc2ccccc2c(=O)[nH]1)c1cccs1	7	112	-28	0	44*	0	x
CC(=O)Nc1ccc(NC(=O)C(C)OC(=O)c2cccc(S(=O)(=O)N3CCCC3)c2)cc1 (stereo unspecified)	x	101	-7	16	42*	6	x
CCNc1ccc(S(=O)(=O)N(C)C)cc1[N+](=O)[O-]	5	97	-15	21	67*	54*	x
O=C(C[n+]1cccc2ccccc21)c1ccc(Br)cc1	-2	96	-7	-6	-7	x	x
Cc1ccc2c(c1)N(C(=O)CCC(=O)N1CCC(C(N)=O)CC1)CC(C)O2 (stereo unspecified)	-6	82	-3	-6	0	x	x
CS(=O)(=O)c1ccc(Cl)c(NC(=O)CCCc2nc3ccccc3c(=O)[nH]2)c1	x	100	-3	4	41*	2	x
C=CCn1c(NC(=O)c2ccc(C)cc2)c(C#N)sc1=N	-7	94	16	24	56*	71*	1
